Inconclusive results are not listed. Activity calls are given as the source filed them. Unless noted, the call rests on the fitted dose curve; in most records, active means well fitted curve in the direction sought with a large enough effect in the repeat runs; inconclusive means weak or mixed curves; inactive means no such curve, though single readings can be large; an effect the other way counts as inactive or inconclusive.
Assays:
[1] = qHTS assay to identify aromatase inhibitors - cell viability counter screen (AID 743084);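 further: cells stimulated with testosterone during compound exposure; nearly all actives have a fitted effect of over 55% in size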
[2] = biological target: Aryl hydrocarbon receptor (Homo sapiens) (UniProt P35869); experiment: qHTS assay to identify small molecule that activate the aryl hydrocarbon receptor (AhR) signaling pathway (AID 743085);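 further: HG2L7.5c1 human HepG2 liver cells with stably integrated DRE-driven firefly reporter; series mostly up to about 70 µM; nearly all actives have a fitted effect of over 15% in size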
In short: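 HepG2 cells (HG2L7.5c1) stably carrying a firefly luciferase reporter driven by 20 dioxin responsive elements were exposed to compound for 24 h at 37C after a 5 h settling period; luminescence rise (ONE-Glo) indicated activation.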

[3] = qHTS assay to identify small molecule that activate the aryl hydrocarbon receptor (AhR) signaling pathway - cell viability counter screen (AID 743086);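 further: HepG2 liver cells carrying the AhR DRE luciferase reporter; series mostly up to about 70 µM; nearly all actives have a fitted effect of over 45% in size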
In short: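 HepG2-AhR-luc (HG2L7.5c1) cells, 4000/well, were preincubated 5 h at 37C, exposed to compound in qHTS format for 24 hr at 37C, then given CellTiter-Fluor for 30 min; viability was read as fluorescence in the reporter wells.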

[4] = biological target: Peroxisome proliferator-activated receptor gamma (Homo sapiens) (UniProt P37231); experiment: qHTS assay to identify small molecule agonists of the peroxisome proliferator-activated receptor gamma (PPARg) signaling pathway (AID 743094; active means well fitted activation curve with a large enough effect in the signal ratio in the repeat runs, not every such curve was filed as active; the % refers to the signal ratio)
In short: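 Cells from the PPARg UAS-bla HEK293H line are plated and incubated 5 h at 37C. Compounds in DMSO are pinned in and left 17 h at 37C. LiveBLAzer B/G substrate is then added for 1 h at room temperature before fluorescence is measured.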

[5] = biological target: Peroxisome proliferator-activated receptor gamma (Homo sapiens) (UniProt P37231); experiment: qHTS assay to identify small molecule antagonists of the peroxisome proliferator-activated receptor gamma (PPARg) signaling pathway (AID 743191; calls by dose curve; further: series mostly up to about 63 µM; nearly all actives have a fitted effect of over 30% in size)
In short: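 GeneBLAzer PPARg UAS-bla HEK293H cells carrying a UAS-driven beta-lactamase reporter were plated at 3000 cells/well, preincubated 5 h at 37C, then given compound for 17 h at 37C; LiveBLAzer B/G FRET substrate was read after 1 h at room temperature.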

[6] = qHTS assay for small molecule agonists of the antioxidant response element (ARE) signaling pathway - cell viability counter screen (AID 743203; calls by dose curve; further: nearly all actives have a fitted effect of over 55% in size)
In short: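 Cytotoxicity was tested in parallel with the ARE reporter screen. ARE-bla HepG2 cells were exposed to compounds for 16 hrs, and viability was taken from CellTiter-Glo luminescence.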

[7] = qHTS assay for small molecule activators of the heat shock response signaling pathway - cell viability counter screen (AID 743209); further: nearly all actives have a fitted effect of over 50% in size
In short: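 Cytotoxicity counter screen run in parallel with the HSE beta-lactamase reporter, using the same wells. HeLa HSE-bla cells received compound for 5 h at 37 C; ATP-based CellTiter-Glo luminescence was measured after 30 min at room temperature.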

[8] = qHTS assay for small molecule activators of the heat shock response signaling pathway (AID 743210; active means well fitted activation curve with a large enough effect in the signal ratio in the repeat runs, with a control signal flat, not every such curve was filed as active; the % refers to the signal ratio;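 further: HeLa cells with beta-lactamase reporter driven by heat shock elements; series mostly up to about 63 µM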)
In short: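 Activation of heat shock element-controlled beta-lactamase expression is measured in HeLa cells by LiveBLAzer FRET fluorescence, with compound exposure lasting 5 h at 37 C and substrate loading 2.5 h at room temperature.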

[9] = qHTS assay to identify small molecule agonists of the peroxisome proliferator-activated receptor delta (PPARd) signaling pathway - cell viability counter screen (AID 743211); further: nearly all actives have a fitted effect of over 55% in size
In short: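 PPARd-bla HEK293H cells (UAS-beta-lactamase reporter) were treated with compounds for 17 h at 37 C. Viability was then read in the same wells by CellTiter-Glo luminescence after 30 min at room temperature.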

[10] = qHTS assay to identify small molecule antagonists of the peroxisome proliferator-activated receptor delta (PPARd) signaling pathway - cell viability counter screen (AID 743213); further: nearly all actives have a fitted effect of over 50% in size
In short: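 PPARd-bla HEK293H cells (3000/well) got compound plus 300 nM L165041 agonist for 17 h at 37 C. Viability in the same wells came from CellTiter-Glo luminescence after 30 min at room temperature.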

[11] = biological target: Bile acid receptor (Homo sapiens) (UniProt Q96RI1); experiment: qHTS assay to identify small molecule antagonists of the farnesoid-X-receptor (FXR) signaling pathway (AID 743217; active means well fitted inhibition curve with a large enough effect in the signal ratio in the repeat runs, not every such curve was filed as active; the % refers to the signal ratio)
In short: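 Cells carrying a UAS-driven beta-lactamase reporter (GeneBLAzer FXR-UAS-bla HEK 293T) were plated and rested 5 h at 37 °C. Compounds in DMSO were added alongside chenodeoxycholic acid agonist at 50 uM final and left 16 h at 37 °C before FRET substrate readout.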

[12] = qHTS assay to identify small molecule agonists of the farnesoid-X-receptor (FXR) signaling pathway - cell viability counter screen (AID 743218); further: nearly all actives have a fitted effect of over 45% in size
In short: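 Cells were seeded, left 5 h at 37 C and 5% CO2, then dosed with compound in DMSO for 16 h. After the beta-lactamase FRET read, CellTiter-Glo was added and luminescence measured 30 min later.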

[13] = biological target: Bile acid receptor (Homo sapiens) (UniProt Q96RI1); experiment: qHTS assay to identify small molecule agonists of the farnesoid-X-receptor (FXR) signaling pathway (AID 743220; active means well fitted activation curve with a large enough effect in the signal ratio in the repeat runs, not every such curve was filed as active; the % refers to the signal ratio)
In short: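 FXR-UAS-bla HEK 293T cells carrying a UAS-driven beta-lactamase reporter were plated for 5 h at 37C/5% CO2, then exposed to DMSO-dissolved Tox21 10K compounds for 16 h at 37C. A LiveBLAzer B/G FRET substrate was loaded for 2 h at room temperature before fluorescence reading.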

[14] = qHTS assay to identify small molecule antagonists of the farnesoid-X-receptor (FXR) signaling pathway - cell viability counter screen (AID 743221; active means well fitted cell-killing curve with a large enough effect in the repeat runs, not every such curve was filed as active; further: nearly all actives have a fitted effect of over 50% in size)
In short: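 FXR-UAS-bla HEK 293T cells were treated with test compounds plus chenodeoxycholic acid (50 uM final) for 16 h at 37 C. Cell viability in the same wells was then read as CellTiter-Glo luminescence after 30 min at room temperature.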

[15] = qHTS assay for small molecule agonists of the antioxidant response element (ARE) signaling pathway (AID 743202; active means well fitted activation curve with a large enough effect in the signal ratio in the repeat runs, not every such curve was filed as active; the % refers to the signal ratio)
In short: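 Steps: seed ARE-bla HepG2 cells (2,000/well); incubate 5 h at 37 C; add compounds by pin tool; incubate 16 h at 37 C; add FRET substrate; read fluorescence after 2 h at RT.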

[16] = biological target: Peroxisome proliferator-activated receptor delta (Homo sapiens) (UniProt Q03181); experiment: qHTS assay to identify small molecule agonists of the peroxisome proliferator-activated receptor delta (PPARd) signaling pathway (AID 743212; calls by dose curve)
In short: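 Cells expressing a UAS-driven beta-lactamase reporter (PPARd-bla HEK293H) were given test compounds after a 5 h settle and kept at 37 C. Reporter activity was then measured as FRET fluorescence using LiveBLAzer B/G substrate.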

[17] = biological target: Peroxisome proliferator-activated receptor delta (Homo sapiens) (UniProt Q03181); experiment: qHTS assay to identify small molecule antagonists of the peroxisome proliferator-activated receptor delta (PPARd) signaling pathway (AID 743215; active means well fitted inhibition curve with a large enough effect in the signal ratio in the repeat runs, not every such curve was filed as active; the % refers to the signal ratio;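 further: cells stimulated with agonist L165041 at 300 nM final during compound exposure; series mostly up to about 62 µM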)
In short: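 Cells: HEK293H with a UAS-driven beta-lactamase reporter responsive to PPARd. Compounds were co-added with L165041 (300 nM, final) and incubated 17 h at 37 C before a 2 h room-temperature FRET substrate step and fluorescence reading.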

[18] = biological target: Vitamin D3 receptor (Homo sapiens) (UniProt P11473); experiment: qHTS assay to identify small molecule agonists of the vitamin D receptor (VDR) signaling pathway (AID 743222; calls by dose curve)
In short: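 Cells carrying a VDR-driven beta-lactamase reporter are seeded at 2,000 per well and rested 4 h. Compounds in DMSO are added for 16 h at 37C, and FRET substrate fluorescence is measured after 2 h at room temperature.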

[19] = biological target: Vitamin D3 receptor (Homo sapiens) (UniProt P11473); experiment: qHTS assay to identify small molecule antagonists of the vitamin D receptor (VDR) signaling pathway (AID 743223; active means well fitted inhibition curve with a large enough effect in the signal ratio in the repeat runs, not every such curve was filed as active; the % refers to the signal ratio)
In short: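 VDR-bla cells were plated, incubated 4 h at 37C, then given compound and 1alpha,25-dihydroxyvitamin D3 (3 nM final). After 16 h at 37C, LiveBLAzer B/G FRET substrate was added for 2 h at room temperature and fluorescence read.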

[20] = qHTS assay to identify small molecule antagonists of the peroxisome proliferator-activated receptor gamma (PPARg) signaling pathway - cell viability counter screen (AID 743194); further: nearly all actives have a fitted effect of over 55% in size
In short: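 PPARg-UAS-bla HEK293H cells were plated, rested 5 h at 37 C, then treated with compounds plus rosiglitazone (50 nM final) for 17 h at 37 C; viability was then read by CellTiter-Glo luminescence after 30 min at room temperature.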

Measured: Potency

Chain of Peroxisome proliferator-activated receptor delta (Homo sapiens) (Q03181 whole entry, looked up): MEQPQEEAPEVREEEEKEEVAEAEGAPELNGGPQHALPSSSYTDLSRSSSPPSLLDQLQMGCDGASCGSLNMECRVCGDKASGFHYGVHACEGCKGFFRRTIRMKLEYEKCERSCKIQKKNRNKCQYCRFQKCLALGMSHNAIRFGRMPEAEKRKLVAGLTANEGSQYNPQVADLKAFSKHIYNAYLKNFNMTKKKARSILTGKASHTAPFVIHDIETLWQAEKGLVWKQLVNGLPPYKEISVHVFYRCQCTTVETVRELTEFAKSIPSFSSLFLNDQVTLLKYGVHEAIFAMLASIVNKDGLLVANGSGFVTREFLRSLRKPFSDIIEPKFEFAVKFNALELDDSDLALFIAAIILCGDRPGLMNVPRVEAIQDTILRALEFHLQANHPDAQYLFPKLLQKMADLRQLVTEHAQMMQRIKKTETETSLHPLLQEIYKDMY
Chain of Peroxisome proliferator-activated receptor gamma (Homo sapiens) (P37231 whole entry, looked up): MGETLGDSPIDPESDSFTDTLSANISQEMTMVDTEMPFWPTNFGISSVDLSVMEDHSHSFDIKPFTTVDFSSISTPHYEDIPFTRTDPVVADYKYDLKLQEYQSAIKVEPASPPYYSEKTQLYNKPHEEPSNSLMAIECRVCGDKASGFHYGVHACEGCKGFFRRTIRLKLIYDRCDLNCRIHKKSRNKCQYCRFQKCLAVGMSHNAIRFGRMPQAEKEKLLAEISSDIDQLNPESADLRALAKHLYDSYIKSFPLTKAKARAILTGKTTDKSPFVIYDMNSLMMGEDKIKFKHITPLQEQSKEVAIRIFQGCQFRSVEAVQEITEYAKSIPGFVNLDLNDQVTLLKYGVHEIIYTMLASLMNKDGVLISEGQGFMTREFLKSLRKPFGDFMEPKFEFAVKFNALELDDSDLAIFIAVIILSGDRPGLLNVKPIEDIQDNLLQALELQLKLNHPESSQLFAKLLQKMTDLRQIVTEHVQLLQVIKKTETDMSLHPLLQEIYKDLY
Chain of Vitamin D3 receptor (Homo sapiens) (P11473 whole entry, looked up): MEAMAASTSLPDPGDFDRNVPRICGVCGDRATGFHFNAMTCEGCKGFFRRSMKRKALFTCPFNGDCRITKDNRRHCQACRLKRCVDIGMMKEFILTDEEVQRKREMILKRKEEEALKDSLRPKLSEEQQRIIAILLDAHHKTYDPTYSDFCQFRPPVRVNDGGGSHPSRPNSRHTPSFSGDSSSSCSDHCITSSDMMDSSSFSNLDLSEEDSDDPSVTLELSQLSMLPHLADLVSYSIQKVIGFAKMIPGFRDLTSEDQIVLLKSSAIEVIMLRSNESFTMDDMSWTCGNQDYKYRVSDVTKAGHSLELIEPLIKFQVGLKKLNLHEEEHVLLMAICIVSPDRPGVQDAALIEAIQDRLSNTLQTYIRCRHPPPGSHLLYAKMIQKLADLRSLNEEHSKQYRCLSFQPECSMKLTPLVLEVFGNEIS
Chain of Aryl hydrocarbon receptor (Homo sapiens) (P35869 whole entry, looked up): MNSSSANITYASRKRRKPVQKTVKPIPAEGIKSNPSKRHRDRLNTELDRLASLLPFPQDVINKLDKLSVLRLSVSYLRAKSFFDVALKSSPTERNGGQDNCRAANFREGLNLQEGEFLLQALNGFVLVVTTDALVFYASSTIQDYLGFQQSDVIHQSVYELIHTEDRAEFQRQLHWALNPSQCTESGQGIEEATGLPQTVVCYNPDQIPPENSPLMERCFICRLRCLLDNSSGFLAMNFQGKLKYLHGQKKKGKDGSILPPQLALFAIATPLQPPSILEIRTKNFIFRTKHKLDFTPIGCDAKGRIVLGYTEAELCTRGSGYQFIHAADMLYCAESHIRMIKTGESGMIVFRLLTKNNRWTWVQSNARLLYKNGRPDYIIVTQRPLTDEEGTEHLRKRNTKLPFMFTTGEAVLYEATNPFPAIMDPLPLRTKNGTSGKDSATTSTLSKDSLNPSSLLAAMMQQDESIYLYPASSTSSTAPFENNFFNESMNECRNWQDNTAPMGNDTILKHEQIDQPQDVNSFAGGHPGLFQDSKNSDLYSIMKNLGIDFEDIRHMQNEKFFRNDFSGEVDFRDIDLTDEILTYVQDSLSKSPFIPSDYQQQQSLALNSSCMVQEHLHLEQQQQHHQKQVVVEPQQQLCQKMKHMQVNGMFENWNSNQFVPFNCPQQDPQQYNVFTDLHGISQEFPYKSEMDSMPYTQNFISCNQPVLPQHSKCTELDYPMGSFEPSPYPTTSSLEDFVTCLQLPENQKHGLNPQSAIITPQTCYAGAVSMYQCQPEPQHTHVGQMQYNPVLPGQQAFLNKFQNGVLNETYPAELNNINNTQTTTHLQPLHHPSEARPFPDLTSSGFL
Chain of Bile acid receptor (Homo sapiens) (Q96RI1 whole entry, looked up): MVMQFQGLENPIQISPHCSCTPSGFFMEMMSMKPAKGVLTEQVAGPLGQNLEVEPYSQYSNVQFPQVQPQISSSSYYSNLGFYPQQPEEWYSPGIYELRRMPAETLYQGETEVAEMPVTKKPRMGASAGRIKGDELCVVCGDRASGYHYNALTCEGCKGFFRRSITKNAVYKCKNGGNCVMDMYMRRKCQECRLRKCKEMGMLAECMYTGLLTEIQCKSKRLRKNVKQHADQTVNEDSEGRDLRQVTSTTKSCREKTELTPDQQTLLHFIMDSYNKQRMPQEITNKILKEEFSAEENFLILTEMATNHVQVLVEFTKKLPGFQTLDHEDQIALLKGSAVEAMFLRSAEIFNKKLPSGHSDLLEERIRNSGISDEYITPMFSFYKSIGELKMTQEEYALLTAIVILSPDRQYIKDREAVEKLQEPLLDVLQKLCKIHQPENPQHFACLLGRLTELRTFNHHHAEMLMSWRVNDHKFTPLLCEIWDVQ

COc1cc([C@H]2Oc3cc([C@H]4Oc5cc(O)cc(O)c5C(=O)[C@@H]4O)ccc3O[C@@H]2CO)ccc1O
not listed: [15] | [16] | [17] | [18] | [19] | [20]
inactive: all other assays above

c1ccc2ncccc2c1
not listed: [7] | [11] | [13] | [18] | [19] | [20]
inactive: all other assays above

CC(C)(Oc1ccc(Cl)cc1)C(=O)O
not listed: [11] | [13] | [20]
inactive: all other assays above

CC(=O)OC(C)C
not listed: [20]
inactive: all other assays above

C[C@]12CC[C@@H]3c4ccc(O)cc4CC[C@H]3[C@@H]1CC[C@H]2O
not listed: [5] | [11] | [13] | [15]
inactive: all other assays above

CC1(C)O[C@@H]2C[C@H]3[C@@H]4C[C@H](F)C5=CC(=O)C=C[C@]5(C)[C@@]4(F)[C@@H](O)C[C@]3(C)[C@]2(C(=O)CO)O1
not listed: [11] | [13] | [17] | [18] | [20]
inactive: all other assays above

CCO[Si](CCCNC(N)=O)(OCC)OCC
not listed: [20]
inactive: all other assays above

NCCOCCO
not listed: [4] | [5]
inactive: all other assays above

From PubChem BioAssay (Tox21)
